# Screens as filed in PubChem.
# ALDH1A1 inh – qHTS Assay for Inhibitors of Aldehyde Dehydrogenase 1 (ALDH1A1); Purified ALDH1A1, NADH fluorescence, propionaldehyde substrate; 220,000 tested, 7.3% active; Aldehyde dehydrogenase 1A1 (Homo sapiens), P00352; AID 1030, 2008; Potency, µM (series often up to 75.3 µM), most hits filed as inhibitors; active = well fitted inhibition curve with a large enough effect, not every such curve was filed as active; inconclusive = small, poorly fitted or top-dose-only effect, or another doubt; inactive = no such curve, though single readings can be large or run the other way
# Target sequence (P00352 whole entry, looked up): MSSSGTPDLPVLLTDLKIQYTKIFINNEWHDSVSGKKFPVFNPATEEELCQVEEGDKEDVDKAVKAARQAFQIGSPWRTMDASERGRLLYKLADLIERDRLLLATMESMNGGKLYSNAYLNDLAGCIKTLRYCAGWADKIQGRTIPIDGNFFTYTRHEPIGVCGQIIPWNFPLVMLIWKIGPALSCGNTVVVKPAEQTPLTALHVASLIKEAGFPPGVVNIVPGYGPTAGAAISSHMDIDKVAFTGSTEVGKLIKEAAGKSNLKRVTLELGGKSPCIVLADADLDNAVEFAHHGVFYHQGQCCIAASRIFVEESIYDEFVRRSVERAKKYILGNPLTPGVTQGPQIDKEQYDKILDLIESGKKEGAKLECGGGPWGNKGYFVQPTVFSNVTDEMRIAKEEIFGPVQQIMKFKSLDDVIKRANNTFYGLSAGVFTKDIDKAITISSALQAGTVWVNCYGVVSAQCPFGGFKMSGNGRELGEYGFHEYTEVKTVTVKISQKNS
# HPGD inh – qHTS Assay for Inhibitors of HPGD (15-Hydroxyprostaglandin Dehydrogenase) | 15-hydroxyprostaglandin dehydrogenase [NAD(+)] (Homo sapiens), P15428 | purified HPGD, NADH fluorescence kinetic, PGE2 substrate | Potency, µM, most hits filed as inhibitors | AID 894, 2007 | 150,000 tested, 4.3% active; active = well fitted inhibition curve with a large enough effect, not every such curve was filed as active; inconclusive = small, poorly fitted or top-dose-only effect, or another doubt; inactive = no such curve, though single readings can be large or run the other way
#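 20 nM HPGD preincubated 15 min at room temperature with compound in 50 mM Tris-HCl pH 8, 0.01% Tween 20. Started with 1 mM NAD+ and 30 uM prostaglandin E2; NADH fluorescence (360/450 nm) read 5 times over 30-s intervals, last minus first.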
# Lamin A splicing – qHTS Assay for Modulators of Lamin A Splicing. HeLa LMNA splicing GFP/RFP minigene ratio, 48 h. Potency, µM (top dose mostly 46.1 µM), most hits filed as inhibitors. 200,000 tested, 0.01% active. AID 1487, 2009; active = well fitted inhibition curve with a large enough effect in the signal ratio, with a control signal flat, not every such curve was filed as active; inconclusive = small, poorly fitted or top-dose-only effect, or effect the other way, or a change in a side signal; the % refers to the signal ratio
#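 S3 HeLa cells stably expressing lamin A-EGFP splicing minigene plus DsRed2, 600 cells/well, 48 h compound exposure at 37C. Laser-scanning cytometry; analysed as GFP (500-530 nm)/RFP (575-640 nm) total intensity ratio; 0.5% DMSO vehicle.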
# HttQ103 aggreg – qHTS Multiplex Assay to Identify Dual Action Probes in a Cell Model of Huntington: Aggregate Formation (GFP); PC12 HttQ103-GFP aggregates, Acumen cytometry, 40 h; Potency, µM (titrated, usually from 46.1 µM), actives largely listed as inhibitors; 220,000 tested, 1.1% active; AID 1688, 2009; also: nearly all actives have a fitted effect of over 60% in size
#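 Inducible Q103 Huntingtin exon 1–GFP PC12 line, 1500 cells/well in phenol red free DMEM with 5% equine and 5% calf serum. Tebufenozide 100 nM induced expression; compounds titrated; aggregates quantified by cytometry.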
# KinaseGlo FLuc – Counterscreen for Luciferase (Kinase-Glo TM) Inhibition; Potency, µM (doses to about 38.3 µM), most hits filed as inhibitors; Kinase-Glo luciferase, ATP luminescence, 8 min; Luciferin 4-monooxygenase (Photuris pensylvanica), Q27757; 200,000 tested, 0.28% active; also: nearly all actives have a fitted effect of over 60% in size
#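 Kinase-Glo luciferase light output from ATP and luciferin was measured with 10 uM ATP, within the enzyme's linear range. Buffer: 50 mM imidazole pH 7.2, 50 mM KCl, 7 mM MgCl2, 0.01% Tween 20, 0.05% BSA; luminescence read after 8 min at ambient temperature.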
# HTT cytoprotect – qHTS Multiplex Assay to Identify Dual Action Probes in a Cell Model of Huntington: Cytoprotection (ATP); PC12 HTT-Q103 induced, cytoprotection, ATP luminescence, 40 h; 230,000 tested, 0.14% active; Potency, µM (series often up to 56.4 µM), usual class: activators; AID 1471, 2008; also: nearly all actives have a fitted effect of over 45% in size
#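 ATP quantification (ATPlite) reports survival of PC12 cells in which tebufenozide, 100 nM final, switches on Htt exon 1 with 103 glutamines linked to GFP; compounds are titrated.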
# Numbers stand for hits; n = inactive; u = inconclusive; x = not tested or not shown; ! = not active in a repeat; [ ] = another dose, or the depositor's remark. A selection: hits, their analogues and other compounds. The true share with any hit is near 9%. Unless noted, calls follow the shape of the dose curve; as a rule, active = well fitted curve in the direction sought with a large enough effect; inconclusive = small, poorly fitted or top-dose-only effect, or another doubt; inactive = no such curve, though single readings can be large; an effect the other way counts as inactive or inconclusive.
SMILES,ALDH1A1 inh,HPGD inh,Lamin A splicing,HttQ103 aggreg,KinaseGlo FLuc,HTT cytoprotect
CCc1ccccc1NC(=O)CSc1nc(-c2ccccc2)nn1C(=O)c1cccc([N+](=O)[O-])c1,n,12.6µM,n,n,n,n
c1ccc(-c2nn[nH]n2)cc1,x,x,x,n[9.22 µM],x,n[10 µM]
O=C(c1cc2ccccc2cc1OCC(O)CN1CCCCC1)N1CCCCC1 (configuration not stated),u,11µM,n,n,n,n
O=c1[nH]nc(N/N=C/c2ccccc2OC(F)F)c(=O)[nH]1,n,x,x,n[9.22 µM],x,n[10 µM]
Cc1ccc2nc(SCc3nnc(-c4cccs4)o3)[nH]c2c1,22µM,32µM,n,n[9.22 µM],n,n[10 µM]
O=C(COC(=O)C1CCN(S(=O)(=O)c2cccs2)CC1)c1cc2ccccc2o1,16µM,u,n,n,n,n[1.9 µM]
O=C(CSc1nnc(NC(=O)C2CCC2)s1)NC1CC1,n,n,n,n,n,n[10 µM]
CCOc1ccc(S(=O)(=O)N/N=C(\C)Cc2ccc(OC)cc2)cc1,2.8µM,x,n,n,n,n
CCN1C(=O)c2cccc3c(NC(=O)c4ccc(S(=O)(=O)N(C)C)cc4)ccc1c23,2.8µM,n,u,n,n,n[1.9 µM]
O=C(O)C1CCCCC1C(=O)Nc1cccc(C(=O)N2CCCCC2)c1 (configuration not stated),n,n,n,n,n,n[0.074 µM]
CCCc1nc(SCc2cccnc2)c2c(=O)n(C)c(=O)n(C)c2n1,u,n,n,n,n,n
CNNC(=S)Nc1cccc(C(F)(F)F)c1,n,x,x,n[9.22 µM],x,n[10 µM]
Cc1nc(C)c(C(=O)C2=C(O)C(=O)N(CCN(C)C)C2c2cccs2)s1 (configuration not stated),u,n,n,n,n,n[0.074 µM]
CC1CCc2c(sc3ncnc(NCCCOC(C)C)c23)C1 (configuration not stated),n,n,u,u,n,n
CCOC(=O)c1sc(N)c(C(=O)Nc2ccccc2OC)c1C,4.5µM,x,n[9.22 µM],u,n,n
CCC1(C)Cc2nc3sc(C(=O)O)c(N)c3cc2CO1 (configuration not stated),22µM,n,n,n,n,n[10 µM]
CC(CCc1ccccc1)NS(=O)(=O)c1ccccc1 (configuration not stated),10µM,n,n,n,n,n
COc1ccc(C2=CC(=O)OC3(CCCC3)O2)cc1,12.6µM,n,n,u,n,n[10 µM]
CC(C)N1CCc2c(sc(NC(=O)c3ccc(S(=O)(=O)N4CCOCC4)cc3)c2C#N)C1,10µM,n,n,n,n,n
CCOC(=O)c1c(NC(=O)CC2Nc3ccccc3NC2=O)sc(C)c1C (configuration not stated),n,n,n,n,n,n[10 µM]
O=CN1CC(=O)N(c2ccccc2)c2c([nH]c3ccccc23)C1,u,22µM,n[0.0737 µM],n,n,n
O=C(Nc1ccc2oc(-c3ccccc3)nc2c1)c1cc(-n2cnnc2)ccc1Cl,n,x,x,n,n,x
S=C(NCc1ccccc1)NNc1nc2ccccc2[nH]1,1.3µM,x,n,n,n,n
C=CC(=O)OCCCCCCOC(=O)C=C,2µM,n,x,x,x,n
C=CCn1c(=O)c2c(C)c(C)sc2n2c(Nc3ccccc3)nnc12,n,n,u,n,n,n[0.074 µM]
SMILES,ALDH1A1 inh,HPGD inh,Lamin A splicing,HttQ103 aggreg,KinaseGlo FLuc,HTT cytoprotect
Cc1ccc(NC(=O)CC2SC3=NCCN3C2=O)cc1 (configuration not stated),3.5µM,n,n,n,n,n[1.9 µM]
CCOC(=O)/C(C#N)=C/c1cc(C)n(-c2ccccc2)c1C,11µM,n,n,n[9.22 µM],n,n
C/C(=N\Nc1cccc2cccnc12)c1ccccn1,n,x,n,u,u,n[10 µM]
C[C@H]1CCCC=CC2C[C@H](OC(=O)CN(C)C)C[C@@H]2[C@@H](O)/C=C\C(=O)O1 (some centres not stated),n[13.5 µM],n,x,x,n[7.66 µM],n[10 µM]
CN1CCN(C(=O)/C(=C/c2cccs2)NC(=O)c2cccs2)CC1,n,n,n,n,n,n[1.9 µM]
COc1cc(C(c2sc3nc(C)nn3c2O)N2CC(C)OC(C)C2)cc(OC)c1OC (configuration not stated),n,n,n,n,n,n
COC(=O)c1ccc(S(N)(=O)=O)o1,n,n,n,u,n,n[10 µM]
Cc1ccc(C2C(C(=O)c3cccs3)=C(O)C(=O)N2c2cccc(C)n2)cc1 (configuration not stated),x,x,x,n[9.22 µM],x,n[10 µM]
COc1cc(CSc2nnnn2-c2ccc(C)cc2)cc(OC)c1OC,u,n,u,2.51µM,n,n[0.074 µM]
Cc1cc(C)cc(N=Cc2ccc([N+](=O)[O-])s2)c1,u,n,u,n,n,x
CC(C)C(OC(=O)c1cc2occc2n1C)C(=O)NCc1ccc2c(c1)OCO2 (configuration not stated),u,13µM,u,n,n,n
CC(=O)c1ccc(N2CCCCC2)c(F)c1,n,x,x,n[9.22 µM],n,n[10 µM]
CCc1ccc(-n2c(=O)c3c(C)c(C(=O)N(C)C)sc3n(Cc3ccccc3C#N)c2=O)cc1,x,x,n,x,x,x
CN(C)c1ccc(NC(=O)c2cccc(N3C(=O)CCC3=O)c2)cc1,19µM,n,u,n,n,n
O=C(NCc1ccccc1)C(c1ccc(F)cc1)N(Cc1ccc2c(c1)OCO2)C(=O)Cn1nnc(-c2cccs2)n1 (configuration not stated),25µM,n,n,n,n,n[1.9 µM]
Cc1sc2ncnc(NC3CCN(Cc4ccccc4)CC3)c2c1C,n,x,u,7.08µM,n,n[10 µM]
Cc1ccc(N(Cc2ccco2)C(=O)c2ccc(N3CCCCC3)c([N+](=O)[O-])c2)cc1,u,n,u,u,n,n[10 µM]
C/C(=N\NC(=O)COc1ccc([N+](=O)[O-])cc1)C(C)(C)C,20µM,n,n,n,n,n
O=c1c2c([N+](=O)[O-])cc([N+](=O)[O-])cc2sn1-c1ccc(Br)cc1,1.4µM,2.2µM,n,n,n,n[10 µM]
Cc1onc(-c2ccccc2)c1C(=O)N/N=C/c1cccc(O)c1,n,28µM,u,n,n,x
O=C(O)/C(=C\c1ccc(Cl)c([N+](=O)[O-])c1)c1ccc(S(=O)(=O)N2CCCCC2)s1,0.501µM,x,n,n,n,n[10 µM]
N#CCOC(=O)c1c2c(nc3ccccc13)CCC2,u,x,x,n,n,n[10 µM]
CCCCc1ccc(NC(=S)Nc2ccc(Nc3ccc(OC)cc3)cc2)cc1,7.1µM,u,u,n,n,n[10 µM]
O=C1CCCN1CCCNC(=S)Nc1ccccc1,x,x,x,n[9.22 µM],x,n[10 µM]
COc1ccc(CNC(=O)CCS(=O)(=O)c2cccc3nonc23)cc1,18µM,n,n,6.3µM,n,3.5µM
